According to PubChem BioAssay (Tox21):
Several values for one entry are separate records, joined by “and”; a condition that tells them apart may be missing. Equal entries are not always repeated. More than one record can exist for a structure, and the calls need not agree. Activity calls are given as the source filed them. Entries that show only a call come without a potency. Unless noted, calls come from the whole dose curve; as a rule, active = well fitted curve in the direction sought with a large enough effect in the repeat runs; inconclusive = weak or mixed curves; inactive = no such curve, though single readings can be large; an effect the other way counts as inactive or inconclusive.

Assays:
[1] = qHTS assay to identify small molecule antagonists of the thyroid receptor (TR) signaling pathway - cell viability counter screen (AID 743064); note: nearly all actives have a fitted effect of over 50% in size
In short: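 GH3.TRE-Luc cells, 4 h pre-plating; cpd + T3 1 nM final; 37 °C 23.5 h; CellTiter-Fluor 30 min; fluorescence read.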

[2] = qHTS assay to identify small molecule antagonists of the thyroid receptor (TR) signaling pathway (AID 743065); note: series mostly up to about 70 µM; nearly all actives have a fitted effect of over 55% in size
In short: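 GH3.TRE-Luc rat pituitary cells carrying two TR response elements driving luciferase were plated for 4 h, given compound plus 1 nM T3 (final), and incubated 23.5 h at 37 C. ONE-Glo luminescence measured reporter inhibition; CellTiter-Fluor fluorescence tracked cytotoxicity.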

[3] = test system: thyroid hormone receptor (rat, GH3 cells); assay: qHTS assay to identify small molecule agonists of the thyroid receptor (TR) signaling pathway (AID 743066; calls by dose curve; note: potency is the fitted concentration of half-maximal effect)
[4] = molecular target: Estrogen receptor (Homo sapiens) (UniProt P03372); assay: qHTS assay to identify small molecule antagonists of the estrogen receptor alpha (ER-alpha) signaling pathway (AID 743069; active = well fitted curve in the direction sought with a large enough effect in the signal ratio in the repeat runs, not every such curve was filed as active; inconclusive = weak or mixed curves, or effect the other way; inactive = no such curve, though single readings can be large or run the other way; the % refers to the signal ratio; note: potency is the fitted concentration of half-maximal effect)
Chain of Estrogen receptor (Homo sapiens) (P03372 whole entry, looked up): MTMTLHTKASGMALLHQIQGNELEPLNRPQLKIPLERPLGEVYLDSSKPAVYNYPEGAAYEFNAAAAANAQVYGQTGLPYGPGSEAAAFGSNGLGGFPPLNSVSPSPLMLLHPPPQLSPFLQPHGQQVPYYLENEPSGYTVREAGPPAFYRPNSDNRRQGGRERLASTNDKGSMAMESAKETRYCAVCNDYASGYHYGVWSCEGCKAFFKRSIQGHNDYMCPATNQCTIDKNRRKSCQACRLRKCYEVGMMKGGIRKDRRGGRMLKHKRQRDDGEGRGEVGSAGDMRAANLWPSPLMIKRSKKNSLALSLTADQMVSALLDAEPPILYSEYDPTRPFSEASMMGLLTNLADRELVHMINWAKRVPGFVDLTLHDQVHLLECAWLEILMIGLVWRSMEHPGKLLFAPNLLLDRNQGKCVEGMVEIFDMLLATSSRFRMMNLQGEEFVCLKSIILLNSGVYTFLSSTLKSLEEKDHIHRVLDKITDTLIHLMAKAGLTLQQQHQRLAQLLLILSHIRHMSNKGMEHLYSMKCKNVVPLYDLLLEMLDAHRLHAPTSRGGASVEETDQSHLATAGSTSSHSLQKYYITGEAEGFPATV
In short: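 A 17beta-estradiol challenge was applied right after compound transfer to ER-alpha-UAS-bla HEK293 cells previously kept in charcoal-stripped serum. Plates stood 18 hr at 37C and 5% CO2; fluorescence was read following 2 hr FRET substrate loading at room temperature.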

[5] = qHTS assay to identify small molecule antagonists of the estrogen receptor alpha (ER-alpha) signaling pathway - cell viability counter screen (AID 743074; calls by dose curve;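 note: HEK293 cells carrying ER-alpha-UAS-bla reporter stimulated with 17beta-estradiol; nearly all actives have a fitted effect of over 45% in size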)
[6] = molecular target: Estrogen receptor (Homo sapiens) (UniProt P03372); assay: qHTS assay to identify small molecule agonists of the estrogen receptor alpha (ER-alpha) signaling pathway (AID 743075; calls by dose curve;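 note: HEK293 GripTite cells with ER-alpha and UAS-driven beta-lactamase reporter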; note: potency is the fitted concentration of half-maximal effect)
[7] = molecular target: Estrogen receptor (Homo sapiens) (UniProt P03372); assay: qHTS assay to identify small molecule agonists of the estrogen receptor alpha (ER-alpha) signaling pathway using the BG1 cell line (AID 743079); note: nearly all actives have a fitted effect of over 20% in size; note: potency is the fitted concentration of half-maximal effect
[8] = qHTS assay to identify small molecule antagonists of the estrogen receptor alpha (ER-alpha) signaling pathway using the BG1 cell line - cell viability counter screen (AID 743081);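 note: compound given together with 17beta-estradiol as the ER stimulus; nearly all actives have a fitted effect of over 45% in size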; note: potency is the fitted concentration of half-maximal effect
Aromatase (Homo sapiens) = Aromatase (Homo sapiens) (UniProt P11511); assay: qHTS assay to identify aromatase inhibitors (AID 743083); note: series mostly up to about 70 µM; nearly all actives have a fitted effect of over 55% in size
Chain of Aromatase (Homo sapiens) (P11511 whole entry, looked up): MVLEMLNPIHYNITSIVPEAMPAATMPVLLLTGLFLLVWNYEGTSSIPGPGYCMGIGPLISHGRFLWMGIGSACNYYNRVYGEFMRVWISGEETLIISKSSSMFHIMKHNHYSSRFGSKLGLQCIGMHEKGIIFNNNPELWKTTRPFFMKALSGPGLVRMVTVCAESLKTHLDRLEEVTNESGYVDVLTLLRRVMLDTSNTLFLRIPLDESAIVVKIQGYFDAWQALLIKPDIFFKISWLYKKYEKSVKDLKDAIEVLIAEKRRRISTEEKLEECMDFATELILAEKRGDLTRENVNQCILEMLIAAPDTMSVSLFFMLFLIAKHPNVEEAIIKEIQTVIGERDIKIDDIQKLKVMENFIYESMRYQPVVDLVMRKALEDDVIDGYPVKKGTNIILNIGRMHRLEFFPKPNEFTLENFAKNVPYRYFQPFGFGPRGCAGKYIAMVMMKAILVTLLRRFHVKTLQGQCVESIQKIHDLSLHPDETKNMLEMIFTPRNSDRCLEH

[9] = qHTS assay to identify aromatase inhibitors - cell viability counter screen (AID 743084);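 note: cells stimulated with testosterone during compound exposure; nearly all actives have a fitted effect of over 55% in size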
[10] = qHTS assay to identify small molecule that activate the aryl hydrocarbon receptor (AhR) signaling pathway - cell viability counter screen (AID 743086);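 note: HepG2 liver cells carrying the AhR DRE luciferase reporter; series mostly up to about 70 µM; nearly all actives have a fitted effect of over 45% in size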
In short: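 HepG2-AhR-luc (HG2L7.5c1) cells, 4000/well, were preincubated 5 h at 37C, exposed to compound in qHTS format for 24 hr at 37C, then given CellTiter-Fluor for 30 min; viability was read as fluorescence in the reporter wells.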

[11] = qHTS assay to identify small molecule antagonists of the peroxisome proliferator-activated receptor gamma (PPARg) signaling pathway - cell viability counter screen (AID 743194); note: nearly all actives have a fitted effect of over 55% in size
In short: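 PPARg-UAS-bla HEK293H cells were plated, rested 5 h at 37 C, then treated with compounds plus rosiglitazone (50 nM final) for 17 h at 37 C; viability was then read by CellTiter-Glo luminescence after 30 min at room temperature.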

[12] = qHTS assay for small molecule agonists of the antioxidant response element (ARE) signaling pathway (AID 743202; active = well fitted activation curve with a large enough effect in the signal ratio in the repeat runs, not every such curve was filed as active; inconclusive = weak or mixed curves, or effect the other way; inactive = no such curve, though single readings can be large or run the other way; the % refers to the signal ratio; note: potency is the fitted concentration of half-maximal effect)
In short: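 Following a 16 h, 37 C exposure of reporter HepG2 cells (ARE-driven beta-lactamase, 2,000 cells/well) to compounds, FRET substrate was applied for 2 h at room temperature and fluorescence intensity recorded.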

[13] = qHTS assay for small molecule agonists of the antioxidant response element (ARE) signaling pathway - cell viability counter screen (AID 743203; calls by dose curve; note: nearly all actives have a fitted effect of over 55% in size)
In short: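 Cytotoxicity was tested in parallel with the ARE reporter screen. ARE-bla HepG2 cells were exposed to compounds for 16 hrs, and viability was taken from CellTiter-Glo luminescence.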

[14] = qHTS assay for small molecule activators of the heat shock response signaling pathway - cell viability counter screen (AID 743209); note: nearly all actives have a fitted effect of over 50% in size
In short: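 Cytotoxicity counter screen run in parallel with the HSE beta-lactamase reporter, using the same wells. HeLa HSE-bla cells received compound for 5 h at 37 C; ATP-based CellTiter-Glo luminescence was measured after 30 min at room temperature.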

[15] = qHTS assay for small molecule activators of the heat shock response signaling pathway (AID 743210; active = well fitted activation curve with a large enough effect in the signal ratio in the repeat runs, with a control signal flat, not every such curve was filed as active; inconclusive = weak or mixed curves; the % refers to the signal ratio; note: series mostly up to about 63 µM)
In short: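 Heat shock element–beta-lactamase HeLa reporter cells; qHTS with compounds for 5 h at 37 C; detection by FRET substrate fluorescence after 2.5 h at RT.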

[16] = molecular target: Peroxisome proliferator-activated receptor gamma (Homo sapiens) (UniProt P37231); assay: qHTS assay to identify small molecule agonists of the peroxisome proliferator-activated receptor gamma (PPARg) signaling pathway (AID 743094; active = well fitted activation curve with a large enough effect in the signal ratio in the repeat runs, not every such curve was filed as active; inconclusive = weak or mixed curves, or effect the other way; inactive = no such curve, though single readings can be large or run the other way; the % refers to the signal ratio)
Chain of Peroxisome proliferator-activated receptor gamma (Homo sapiens) (P37231 whole entry, looked up): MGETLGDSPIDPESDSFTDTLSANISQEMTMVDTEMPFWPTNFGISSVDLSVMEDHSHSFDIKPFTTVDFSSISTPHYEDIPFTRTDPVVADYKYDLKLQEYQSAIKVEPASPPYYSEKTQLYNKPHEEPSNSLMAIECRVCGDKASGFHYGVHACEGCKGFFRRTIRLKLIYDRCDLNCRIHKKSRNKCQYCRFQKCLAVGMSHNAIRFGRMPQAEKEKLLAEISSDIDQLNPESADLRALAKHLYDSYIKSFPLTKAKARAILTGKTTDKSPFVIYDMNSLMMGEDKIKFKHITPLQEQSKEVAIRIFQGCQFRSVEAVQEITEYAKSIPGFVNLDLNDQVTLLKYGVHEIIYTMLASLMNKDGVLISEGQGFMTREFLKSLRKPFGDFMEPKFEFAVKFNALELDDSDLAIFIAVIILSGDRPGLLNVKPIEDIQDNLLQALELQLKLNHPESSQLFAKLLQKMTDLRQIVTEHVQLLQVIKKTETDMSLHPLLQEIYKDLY
In short: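 Cells from the PPARg UAS-bla HEK293H line are plated and incubated 5 h at 37C. Compounds in DMSO are pinned in and left 17 h at 37C. LiveBLAzer B/G substrate is then added for 1 h at room temperature before fluorescence is measured.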

[17] = molecular target: Peroxisome proliferator-activated receptor gamma (Homo sapiens) (UniProt P37231); assay: qHTS assay to identify small molecule antagonists of the peroxisome proliferator-activated receptor gamma (PPARg) signaling pathway (AID 743191; calls by dose curve; note: series mostly up to about 63 µM; nearly all actives have a fitted effect of over 30% in size)
In short: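 GeneBLAzer PPARg UAS-bla HEK293H cells carrying a UAS-driven beta-lactamase reporter were plated at 3000 cells/well, preincubated 5 h at 37C, then given compound for 17 h at 37C; LiveBLAzer B/G FRET substrate was read after 1 h at room temperature.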

[18] = molecular target: Aryl hydrocarbon receptor (Homo sapiens) (UniProt P35869); assay: qHTS assay to identify small molecule that activate the aryl hydrocarbon receptor (AhR) signaling pathway (AID 743085); note: nearly all actives have a fitted effect of over 15% in size; note: potency is the fitted concentration of half-maximal effect;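 for activation: HG2L7.5c1 human HepG2 liver cells with stably integrated DRE-driven firefly reporter; series mostly up to about 70 µM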
Chain of Aryl hydrocarbon receptor (Homo sapiens) (P35869 whole entry, looked up): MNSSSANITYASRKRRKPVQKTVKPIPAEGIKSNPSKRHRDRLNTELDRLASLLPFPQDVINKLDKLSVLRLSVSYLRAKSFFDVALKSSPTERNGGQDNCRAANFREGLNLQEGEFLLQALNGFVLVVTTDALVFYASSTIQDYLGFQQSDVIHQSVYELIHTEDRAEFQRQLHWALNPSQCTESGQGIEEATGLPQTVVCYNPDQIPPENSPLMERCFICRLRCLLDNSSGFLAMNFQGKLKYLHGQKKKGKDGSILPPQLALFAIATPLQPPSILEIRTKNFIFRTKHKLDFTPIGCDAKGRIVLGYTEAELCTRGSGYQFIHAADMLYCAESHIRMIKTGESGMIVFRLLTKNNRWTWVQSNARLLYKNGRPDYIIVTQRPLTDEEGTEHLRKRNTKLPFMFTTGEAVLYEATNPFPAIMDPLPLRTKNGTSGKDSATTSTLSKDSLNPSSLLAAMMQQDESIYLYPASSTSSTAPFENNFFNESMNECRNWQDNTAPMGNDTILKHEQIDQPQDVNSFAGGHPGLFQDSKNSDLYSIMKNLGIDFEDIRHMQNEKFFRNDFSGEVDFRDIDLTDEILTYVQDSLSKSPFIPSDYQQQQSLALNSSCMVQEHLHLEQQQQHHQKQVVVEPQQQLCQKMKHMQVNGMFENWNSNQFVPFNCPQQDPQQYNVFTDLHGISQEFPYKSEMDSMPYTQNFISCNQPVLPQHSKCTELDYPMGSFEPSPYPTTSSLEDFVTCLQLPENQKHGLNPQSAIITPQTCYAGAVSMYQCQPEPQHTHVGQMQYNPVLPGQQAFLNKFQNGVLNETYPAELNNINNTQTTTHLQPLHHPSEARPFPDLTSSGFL
In short: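 Luminescence read-out: ONE-Glo reagent, 30 min at room temperature, in HG2L7.5c1 HepG2 reporter cells treated 24 h at 37C. Viability was measured beforehand by CellTiter-Fluor fluorescence after 30 min at 37C.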

[19] = qHTS assay to identify small molecule antagonists of the estrogen receptor alpha (ER-alpha) signaling pathway using the BG1 cell line (AID 743080; calls by dose curve;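 note: BG1 cells stimulated with 17beta-estradiol alongside compound; series mostly up to about 70 µM; nearly all actives have a fitted effect of over 25% in size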)
In short: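 Endogenous full-length ER-alpha in BG1-Luc-4E2 cells drives a stably integrated 4×ERE luciferase gene; compounds were tested against 17beta-estradiol over 21.5 h, with luminescence and multiplexed viability fluorescence recorded.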

c1ccc2c(c1)ccc1cc3c(ccc4ccccc43)cc12
Potency [1]: inactive | Potency [2]: inactive | Potency [3]: inactive | Potency [4]: inactive | Potency [5]: inactive | Potency [6]: inactive and 19.3 µM [fluorescent] (active) | Potency [7]: inactive | Potency [8]: inactive | Potency (Aromatase (Homo sapiens)): inactive | Potency [9]: inactive | Potency [10]: inactive | Potency [11]: inactive | Potency [12]: 538 nM (active) and 959 nM (active) | Potency [13]: inactive | Potency [14]: inactive | outcome [15]: inactive

C[C@]12C=CC(=O)C=C1CC[C@H]1[C@@H]3C[C@@H](O)[C@](O)(C(=O)CO)[C@@]3(C)C[C@H](O)[C@@]12F
Potency [1]: inactive | Potency [2]: inactive | Potency [3]: inactive | Potency [5]: inactive | Potency [6]: inactive | Potency [7]: 4.73 µM (active) and 48.6 µM (active) | Potency [8]: inactive | Potency (Aromatase (Homo sapiens)): inactive | Potency [9]: inactive | Potency [10]: inactive | outcome [16]: inactive | Potency [17]: inactive | Potency [11]: inactive | Potency [12]: inactive | Potency [13]: inactive | outcome [15]: inactive

COc1ccc2nc(N)sc2c1
Potency [1]: inactive | Potency [2]: inactive | Potency [3]: inactive | Potency [4]: inactive | Potency [5]: inactive | Potency [6]: inactive | Potency [7]: 30.6 µM (active) and 54.5 µM (active) | Potency [8]: inactive | Potency (Aromatase (Homo sapiens)): inactive | Potency [9]: inactive | Potency [10]: inactive | outcome [16]: inactive | Potency [17]: inactive | Potency [11]: inactive | Potency [12]: inactive | Potency [13]: inactive | Potency [14]: inactive

CC(=O)[C@@]1(O)CC[C@H]2[C@@H]3C[C@H](C)C4=CC(=O)C=C[C@]4(C)[C@@]3(F)[C@@H](O)C[C@@]21C
Potency [1]: inactive | Potency [2]: inactive | Potency [3]: inactive | Potency [4]: inactive | Potency [5]: inactive | Potency [6]: inactive | Potency [7]: inactive | Potency [8]: inactive | Potency (Aromatase (Homo sapiens)): inactive | Potency [9]: inactive | Potency [18]: inactive | Potency [10]: inactive | outcome [16]: inactive | Potency [17]: inactive | Potency [11]: inactive | Potency [12]: inactive | Potency [13]: inactive | Potency [14]: inactive | outcome [15]: inactive

O=C(O)COCCN1CCN(C(c2ccccc2)c2ccc(Cl)cc2)CC1 (stereo unspecified)
Potency [1]: inactive | Potency [2]: inactive | Potency [3]: inactive | Potency [4]: inactive | Potency [5]: inactive | Potency [6]: inactive | Potency [7]: inactive | Potency [19]: inactive | Potency [8]: inactive | Potency [9]: inactive | Potency [10]: inactive | outcome [16]: inactive | Potency [17]: inactive | Potency [11]: inactive | Potency [13]: inactive | Potency [14]: inactive

CC(=O)OC(C)C
Potency [1]: inactive | Potency [2]: inactive | Potency [3]: inactive | Potency [4]: inactive | Potency [5]: inactive | Potency [6]: inactive | Potency [19]: inactive | Potency [8]: inactive | Potency (Aromatase (Homo sapiens)): inactive | Potency [9]: inactive | Potency [18]: inactive | Potency [10]: inactive | outcome [16]: inactive | Potency [17]: inactive | Potency [11]: inactive | Potency [12]: inactive | Potency [13]: inactive | outcome [15]: inactive

Brc1nc2ccccc2s1
Potency [1]: inactive | Potency [2]: inactive | Potency [3]: inactive | Potency [4]: inactive | Potency [6]: inactive | Potency [7]: inactive | Potency [19]: inactive | Potency [8]: inactive | Potency (Aromatase (Homo sapiens)): inactive | Potency [9]: inactive | Potency [18]: 30.5 µM (active) and 13.7 µM (active) | Potency [10]: inactive | outcome [16]: inactive | Potency [17]: inactive | Potency [11]: inactive | Potency [13]: inactive | Potency [14]: inactive | outcome [15]: inactive

CCCCCCC(C)O (stereo unspecified)
Potency [1]: inactive | Potency [2]: inactive | Potency [3]: 55.6 µM (active) and inactive | Potency [4]: inactive | Potency [5]: inactive | Potency [6]: inactive | Potency [7]: inactive | Potency [19]: inactive | Potency [8]: inactive | Potency (Aromatase (Homo sapiens)): inactive | Potency [9]: inactive | Potency [10]: inactive | outcome [16]: inactive | Potency [17]: inactive | Potency [11]: inactive | Potency [12]: inactive | Potency [13]: inactive | Potency [14]: inactive | outcome [15]: inactive

CCO[Si](CCCNC(N)=O)(OCC)OCC
Potency [1]: inactive | Potency [2]: inactive | Potency [3]: inactive | Potency [4]: inactive | Potency [5]: inactive | Potency [6]: inactive | Potency [7]: inactive | Potency [19]: inactive | Potency [8]: inactive | Potency (Aromatase (Homo sapiens)): inactive | Potency [9]: inactive | Potency [10]: inactive | outcome [16]: inactive | Potency [17]: inactive | Potency [11]: inactive | Potency [12]: inactive | Potency [13]: inactive | Potency [14]: inactive | outcome [15]: inactive

COC(=O)c1ccc(C)cc1
Potency [1]: inactive | Potency [2]: inactive | Potency [3]: inactive | Potency [4]: inactive | Potency [5]: inactive | Potency [6]: inactive | Potency [7]: inactive | Potency [19]: inactive | Potency [8]: inactive | Potency (Aromatase (Homo sapiens)): inactive | Potency [9]: inactive | Potency [18]: inactive | Potency [10]: inactive | Potency [11]: inactive | Potency [12]: inactive | Potency [13]: inactive | Potency [14]: inactive | outcome [15]: inactive

NCCOCCO
Potency [1]: inactive | Potency [2]: inactive | Potency [3]: inactive | Potency [4]: inactive | Potency [5]: inactive | Potency [6]: inactive | Potency [7]: inactive | Potency [19]: inactive | Potency [8]: inactive | Potency (Aromatase (Homo sapiens)): inactive | Potency [9]: inactive | Potency [18]: inactive | Potency [10]: inactive | Potency [11]: inactive | Potency [12]: inactive | Potency [13]: inactive | Potency [14]: inactive | outcome [15]: inactive

ClC/C=C/CCl
Potency [1]: inactive | Potency [2]: inactive | Potency [3]: inactive | Potency [4]: inactive | Potency [5]: inactive | Potency [6]: inactive | Potency [7]: inactive | Potency [19]: inactive | Potency [8]: inactive | Potency (Aromatase (Homo sapiens)): inactive | Potency [9]: inactive | Potency [10]: inactive | outcome [16]: inactive | Potency [17]: inactive | Potency [11]: inactive | Potency [12]: 24.1 µM (active) and 24.5 µM (active) | Potency [13]: inactive | Potency [14]: inactive | outcome [15]: inactive

CC(=O)Oc1ccc(C(c2ccc(OC(C)=O)cc2)c2ccccn2)cc1
Potency [1]: inactive | Potency [2]: inactive | Potency [3]: inactive | Potency [4]: 19 µM [inconclusive] (active) and 24.4 µM [inconclusive] (active) | Potency [5]: inactive | Potency [6]: 3.01 µM [activator] (active) | Potency [8]: 2.11 µM (active) and 1.92 µM (active) | Potency (Aromatase (Homo sapiens)): inactive | Potency [9]: inactive | Potency [18]: inactive | Potency [10]: inactive | outcome [16]: inactive | Potency [17]: inactive | Potency [11]: inactive | Potency [12]: inactive | Potency [13]: inactive | Potency [14]: inactive | outcome [15]: inactive
